{
  "source": "PubChem BioAssay AID1259343",
  "about": "(VanderVen Lab, College of Veterinary Medicine, Cornell …, 2017)",
  "note": "About 2,900 (47%) of roughly 6,200 compounds were called active. The set was probably picked from earlier hits. This is one part of the list. A number with no mark means an inactive call. Cut-off read from the data, not from the text of the source: active = inhibition above about 50%; inactive = the rest.",
  "data": [
    {"assay": "Mycobacterium tuberculosis growth inhibition, primary screen (AID 1259343)", "conditions": "inhibition: at 10 µM, hits give high values; outcome: 10 uM", "values": [
      {"smiles": "CCc1ccc(Nc2ncnc3c2nnn3C)cc1", "inhibition": "69.2% (active)"},
      {"smiles": "CCCCCC12CCC(CC(=O)O)(CC1)CC2", "inhibition": "70.4% (active)"},
      {"smiles": "Cc1[nH]c2ccccc2c1C(c1cccnc1)c1c(C)[nH]c2ccccc12", "inhibition": "45.9%"},
      {"smiles": "O=C1CC(c2ccc(O)cc2)Oc2ccccc21", "note": "(configuration not stated)", "inhibition": "72.9% (active)"},
      {"smiles": "CC(C)C1CC(=NNC(N)=S)C=C2CCCCC21", "note": "(configuration not stated)", "inhibition": "102% (active)"},
      {"smiles": "Clc1ccc(-c2csc3ncnc(Sc4nnnn4C4CC4)c23)cc1", "inhibition": "-14.2%"},
      {"smiles": "Cc1cc(=O)[nH]c(-n2nc(C)cc2NC(=O)COc2ccc(F)cc2)n1", "inhibition": "99.8% (active)"},
      {"smiles": "O=C(Nc1cc(F)c(N2CCCC2)c(F)c1)C1CC1c1cccnc1", "note": "(configuration not stated)", "inhibition": "32.7%"},
      {"smiles": "O=C(Nc1cccc(-c2cccc(F)c2)c1)C1CCN(Cc2cccs2)CC1", "inhibition": "36.5%"},
      {"smiles": "CCOc1cc(Cl)ccc1NC(=O)Nc1cccnc1", "inhibition": "32%"},
      {"smiles": "O=S(=O)(Nc1ccc(Br)cc1)c1ccc(Cl)s1", "inhibition": "95.3% (active)"},
      {"smiles": "CNC(=O)c1ccc(N2CC=C(c3ccc(O)cc3)CC2)nn1", "inhibition": "91.4% (active)"},
      {"smiles": "Fc1ccccc1-c1nnc(SCc2cccc3ccccc23)o1", "inhibition": "85.9% (active)"},
      {"smiles": "CN(C)C(CNC(=O)c1ccc(C(F)(F)F)cc1)c1c(F)cccc1Cl", "note": "(configuration not stated)", "inhibition": "8.7%"},
      {"smiles": "CCN(CC(C)C#N)C(=O)Nc1ccc(-c2csnn2)cc1", "note": "(configuration not stated)", "inhibition": "80.5% (active)"},
      {"smiles": "Cc1c(Cl)c(=O)oc2cc(O)ccc12", "inhibition": "-23%"},
      {"smiles": "Cc1cc(=O)[nH]c(-n2nc(C)cc2NC(=O)c2cccc(C(F)(F)F)c2)n1", "inhibition": "102% (active)"},
      {"smiles": "O=C(c1ccc2ccccc2c1)C1CCCN(S(=O)(=O)Cc2ccccc2)C1", "note": "(configuration not stated)", "inhibition": "23.8%"},
      {"smiles": "Cc1cccc(-c2ccc(NC(=O)C3CCN(C(=O)CC4CCCC4)CC3)cc2)c1", "inhibition": "89.3% (active)"},
      {"smiles": "COc1ccc2cc(C3CN(Cc4noc(C5CC5)n4)CCO3)ccc2c1", "note": "(configuration not stated)", "inhibition": "23.6%"},
      {"smiles": "O=C(CSc1ncnc2sc3c(c12)CCCC3)N1CCOCC1", "inhibition": "102% (active)"},
      {"smiles": "CC(=O)N=c1c(Nc2ccc(Cl)cc2)nc(=O)[nH]n1C", "inhibition": "85.5% (active)"},
      {"smiles": "Cc1ccccc1CNc1cccc([N+](=O)[O-])c1", "inhibition": "35.8%"},
      {"smiles": "OCCN=Cc1cn(-c2ccccc2)nc1-c1ccc(Cl)cc1", "inhibition": "59.3% (active)"},
      {"smiles": "FC(F)(F)c1ccc2c(c1)n(Cc1ccc(Cl)c(Cl)c1)c1[n+]2CCCCC1", "inhibition": "10.6%"},
      {"smiles": "Brc1cc2c(cc1CSc1nnc(-c3ccccc3)o1)OCO2", "inhibition": "-11.5%"},
      {"smiles": "Fc1ccccc1-c1nnn(Cc2ccc3c(c2)OCO3)n1", "inhibition": "48.7%"},
      {"smiles": "CCCn1nc(C(=O)NC(C)c2nnc3n2CCC3)ccc1=O", "note": "(configuration not stated)", "inhibition": "3.57%"},
      {"smiles": "COCc1ccc(CN2CCCC(C(=O)Nc3ccc(-c4cscn4)cc3)C2)o1", "note": "(configuration not stated)", "inhibition": "29%"},
      {"smiles": "COc1cccc(C=CC(=O)c2ccc(N3CCCC3=O)cc2)c1OC", "inhibition": "40%"},
      {"smiles": "CS(=O)(=O)NCc1ccc(Oc2ccccc2F)c(F)c1", "inhibition": "1.57%"},
      {"smiles": "CC(NC(=O)c1cccnc1N1CCCCC1)c1ccc(C#N)cc1", "note": "(configuration not stated)", "inhibition": "4.4%"},
      {"smiles": "N#CCc1cccc(C(=O)Nc2cc(F)cc(N3CCCC3)c2)c1", "inhibition": "84.4% (active)"},
      {"smiles": "CN(Cc1csc(-c2cccs2)n1)c1ccc(-c2nccn2C)nn1", "inhibition": "68.3% (active)"},
      {"smiles": "Cc1ccc(OCC2CCCN(Cc3ccc(C#CCO)s3)C2)cc1", "note": "(configuration not stated)", "inhibition": "82.9% (active)"},
      {"smiles": "O=[N+]([O-])c1ccc(NS(=O)(=O)c2ccc(Br)cc2)cc1", "inhibition": "58.1% (active)"},
      {"smiles": "O=C(Nc1ccc(-c2ccco2)cc1)C1CCCN(C(=O)CCN2CCCO2)C1", "note": "(configuration not stated)", "inhibition": "82.8% (active)"},
      {"smiles": "Fc1ccc(Cn2ncc3c2CN(c2nc4ccccc4s2)C3)cc1", "inhibition": "32.9%"},
      {"smiles": "N#Cc1ccc(S(=O)(=O)N2CCC(Cc3ccc(C(F)(F)F)cc3)CC2)cc1", "inhibition": "71.7% (active)"},
      {"smiles": "O=C(O)CC1(CC(=O)Nc2cc(C(F)(F)F)cc(C(F)(F)F)c2)CCCCC1", "inhibition": "88.4% (active)"},
      {"smiles": "Clc1cccc(C2Nc3cccc4cccc(c34)N2)c1Cl", "inhibition": "97.7% (active)"},
      {"smiles": "c1ccc(-c2cnnc(N3CCCCCCC3)n2)cc1", "inhibition": "48.8%"},
      {"smiles": "Oc1ccccc1CN1CCCC(Nc2cccc(F)c2)C1", "note": "(configuration not stated)", "inhibition": "72.9% (active)"},
      {"smiles": "O=C(Nc1ccc(Oc2ccccc2)nc1)C1CCN(C(=O)c2cnsn2)CC1", "inhibition": "93.8% (active)"},
      {"smiles": "CC(=O)c1cccc(CN2CCC(C(=O)Nc3ccc(Oc4cccnc4)cc3)CC2)c1", "inhibition": "inactive"},
      {"smiles": "CCOC(=O)C1C(=O)CC(O)(c2ccc(Br)cc2)CC1C=C(Cl)Cl", "note": "(configuration not stated)", "inhibition": "34%"},
      {"smiles": "CCOC(=O)c1ccc(N2CN=c3sc(=Cc4ccccc4)c(=O)n3C2)cc1", "inhibition": "88.9% (active)"},
      {"smiles": "Brc1ccc(OCc2nnc(-c3cccs3)o2)cc1", "inhibition": "42.8%"},
      {"smiles": "COc1ccc(C2(C(=O)Nc3nc(C)c(C)s3)CCCCC2)cc1", "inhibition": "91.6% (active)"},
      {"smiles": "COc1cccc(C(C)N(C)Cc2nc(Cc3cccc(F)c3)no2)c1", "note": "(configuration not stated)", "inhibition": "65.5% (active)"},
      {"smiles": "NC(=O)c1ccc(Cn2nc(-c3cccs3)oc2=O)cc1", "inhibition": "14.6%"},
      {"smiles": "O=C(Cc1csc(NC(=O)NC2CCCCC2)n1)Nc1ccccc1Oc1ccccc1", "inhibition": "-3.55%"}
    ]}
  ]
}
